Results from PubChem BioAssay (NCATS).
Inconclusive results are not listed. Active and inactive are the calls of the source. Calls come from the whole dose curve; as a rule, active = well fitted curve in the direction sought with a large enough effect; inconclusive = small, poorly fitted or top-dose-only effect, or another doubt; inactive = no such curve, though single readings can be large; an effect the other way counts as inactive or inconclusive.

Target: Luciferin 4-monooxygenase (Photinus pyralis) (UniProt P08659)
Test: Biochemical firefly luciferase enzyme assay for NPC (AID 624030);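 for activity change, negative = inhibition: purified P. pyralis luciferase at 10 nM with luciferin and ATP substrate; 0% = DMSO and -100% = full luciferase inhibition by PTC124 control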
Conditions: purified P. pyralis luciferase, luminescence, 5 min; series mostly up to 58.6 µM; activity change, negative = inhibition: at the top concentration
Summary of the method: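 Counter-screen for direct inhibition of the luciferase enzyme by approved-drug library compounds, run at 10 nM enzyme in 50 mM Tris acetate (final). Luminescence was read within 5 min of enzyme-buffer addition and normalized to PTC124 versus DMSO (0%).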
Note: nearly all actives have a fitted effect of over 70% in size.
Potency is the fitted concentration of half-maximal effect.

Sequence of Luciferin 4-monooxygenase (Photinus pyralis) (P08659 whole entry, looked up): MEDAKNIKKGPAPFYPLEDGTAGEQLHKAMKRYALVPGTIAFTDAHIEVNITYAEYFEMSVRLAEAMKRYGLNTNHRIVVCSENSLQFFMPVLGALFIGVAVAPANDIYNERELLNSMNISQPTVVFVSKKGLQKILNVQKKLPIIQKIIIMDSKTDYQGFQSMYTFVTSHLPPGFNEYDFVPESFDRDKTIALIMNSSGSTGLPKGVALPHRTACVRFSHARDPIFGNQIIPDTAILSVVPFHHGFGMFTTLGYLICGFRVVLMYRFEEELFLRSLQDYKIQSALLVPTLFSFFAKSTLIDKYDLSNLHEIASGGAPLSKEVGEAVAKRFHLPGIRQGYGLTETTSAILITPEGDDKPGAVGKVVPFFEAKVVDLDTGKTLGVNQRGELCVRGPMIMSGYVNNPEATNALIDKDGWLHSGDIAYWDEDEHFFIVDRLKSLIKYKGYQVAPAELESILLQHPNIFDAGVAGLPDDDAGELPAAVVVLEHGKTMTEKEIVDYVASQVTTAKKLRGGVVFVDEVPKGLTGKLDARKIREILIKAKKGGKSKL

| Structure (SMILES) | activity change, negative = inhibition | Potency |
| --- | --- | --- |
| NC(N)=O | 1.47% (inactive) |  |
| CO/N=C(/C(=O)N[C@@H]1C(=O)N2C(C(=O)O)=C(COC(N)=O)CS[C@H]12)c1ccco1 | -5.8% (inactive) |  |
| CCC(C(=O)NC(N)=O)c1ccccc1 (configuration not stated) | 1.12% (inactive) |  |
| NC(=S)N=Nc1ccc(NN=C(N)N)cc1 |  | 11.4 µM (active) |
| C[C@H](CCCC(C)(C)O)[C@H]1CC[C@H]2[C@@H]3CC=C4C[C@@H](O)CC[C@]4(C)[C@H]3CC[C@]12C | -1.99% (inactive) |  |
| CCOC(=O)c1cc(-c2ccccc2)nc2ccc(C)cc12 | -12.5% (inactive) |  |
| O=C(O)[C@H]1C(=CCO)O[C@H]2CC(=O)N12 | 1.69% (inactive) |  |
| Cc1cc(C)c(NC(=O)C[C@H](CC(=O)O)c2cccc3ccccc23)c(C(=O)N2CCC3(CCCC3)CC2)c1 | -6.96% (inactive) |  |
| C=Cc1ccc(S(=O)(=O)O)cc1 | -5.61% (inactive) |  |
| CN(C)c1ccc(C(=C2C=CC(=[N+](C)C)C=C2)c2c(O)c(S(=O)(=O)[O-])cc3cc(S(=O)(=O)O)ccc23)cc1 |  | 14.4 µM (active) |
| C=CC[N+]1([C@H]2C[C@H]3[C@@H]4CC[C@H]5C[C@H](O)[C@@H](N6CCOCC6)C[C@]5(C)[C@H]4CC[C@]3(C)[C@H]2OC(C)=O)CCCC1 | -3.5% (inactive) |  |
| CC(C)OC(=O)Nc1ccc2nc(-c3cscn3)[nH]c2c1 |  | 9.07 µM (active) |
| C[C@H](CCC(=O)O)[C@H]1CC[C@H]2[C@@H]3CC[C@@H]4C[C@H](O)CC[C@]4(C)[C@H]3C[C@H](O)[C@]12C | -3.98% (inactive) |  |
| O=P(O)(O)OC[C@H]1O[C@](O)(COP(=O)(O)O)[C@@H](O)[C@@H]1O | 23.1% (inactive) |  |
| COc1ccc(C(=O)CCC(=O)O)c2ccccc12 | -7.13% (inactive) |  |
| CN(C)CCC=C1c2ccccc2C(C)(C)c2ccccc21 | 12.6% (inactive) |  |
| CC(C)(COP(=O)(O)OP(=O)(O)OC[C@H]1O[C@@H](n2cnc3c(N)ncnc32)[C@H](O)[C@@H]1OP(=O)(O)O)C(O)C(=O)NCCC(=O)NCCS (some centres not stated) | -1.8% (inactive) |  |
| CC(=O)N[C@@H]1C(O[C@H]2O[C@H](C(=O)O)C(O)[C@H](O)[C@H]2O)[C@H](O)[C@@H](CO)O[C@H]1O[C@@H]1C(C(=O)O)O[C@@H](O[C@H]2[C@H](O)[C@@H](CO)OC(O)[C@@H]2NC(C)=O)[C@H](O)[C@H]1O (some centres not stated) | -0.619% (inactive) |  |
| NC(=O)CC[C@@H]1NC(=O)[C@H](Cc2ccccc2)NC(=O)[C@H](Cc2ccc(O)cc2)NC(=O)[C@@H](N)CSSC[C@@H](C(=O)N2CCC[C@H]2C(=O)N[C@@H](CCCN=C(N)N)C(=O)NCC(N)=O)NC(=O)[C@H](CC(N)=O)NC1=O | 1.6% (inactive) |  |
| Cc1ncc[nH]1 | 1.65% (inactive) |  |

| Structure (SMILES) | activity change, negative = inhibition | Potency |
| --- | --- | --- |
| Cn1c(O)c(N=NC(N)=S)c2ccccc21 | -9.96% (inactive) |  |
| Cc1ccc(S(=O)(=O)NCl)cc1 | 5.05% (inactive) |  |
| CCCCC[C@H](O)/C=C/[C@H]1[C@H](O)CC(=O)[C@@H]1C/C=C\CCCC(=O)O | 0.527% (inactive) |  |
| N#Cc1ccc2c(c1)N(CCCN1CCC(O)CC1)c1ccccc1S2 | 8.85% (inactive) |  |
| CCCCCCCCCC(=O)NO |  | inactive |
| O=C(O)c1ccc(NC(=O)[C@H](Cc2ccc(O)cc2)NC(=O)c2ccccc2)cc1 | -2.21% (inactive) |  |
| COc1ccccc1N1CCN(CCCC(=O)c2ccc(F)cc2)CC1 | -0.258% (inactive) |  |
| CC/C=C\C/C=C\C/C=C\C/C=C\C/C=C\C/C=C\CCC(=O)O | -7.13% (inactive) |  |
| Cn1c(=O)c2c(ncn2CCOC(=O)C(C)(C)Oc2ccc(Cl)cc2)n(C)c1=O | 0.678% (inactive) |  |
| CC(C)CCC[C@@H](C)[C@H]1CC[C@H]2[C@@H]3CC[C@@H]4C[C@H](O)CC[C@]4(C)[C@H]3CC[C@]12C | -0.464% (inactive) |  |
| F[Si-2](F)(F)(F)(F)F | -2% (inactive) |  |
| O=c1n(CC2CO2)c(=O)n(CC2CO2)c(=O)n1CC1CO1 (configuration not stated) | 2.42% (inactive) |  |
| Cc1ncc(C[n+]2csc(CCOP(=O)(O)O)c2C)c(N)n1 | 1.01% (inactive) |  |
| COc1ccc(/C=C/C(=O)O)cc1 | -16.6% (inactive) |  |
| CC12CCC(C1)C(C)(C)C2=O (configuration not stated) | 5.57% (inactive) |  |
| O=c1[nH]c(=O)n([C@H]2C[C@H](O)[C@@H](CO)O2)cc1/C=C/Br | -0.444% (inactive) |  |
| CN1C(=O)C[C@@H](C(=O)N[C@@H](Cc2cnc[nH]2)C(=O)N2CCC[C@H]2C(N)=O)NC1=O | 0.247% (inactive) |  |
| Cn1cc(NC(=O)c2cc(NC(=O)c3cc(NC=O)cn3C)cn2C)cc1C(=O)NCCC(=N)N | -18.8% (inactive) |  |
| COC(=O)C(CN)c1c[nH]c2ccc(OC)cc12 (configuration not stated) | 6.54% (inactive) |  |
| CC(C)(C)CC(C)(C)c1ccc(OCCO)cc1 | 0.0617% (inactive) |  |

Test system: not listed separately
Test: S16 Schwann cell viability assay (CellTiter-Glo assay) (AID 624031);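 for activity change, negative = cytotoxicity: native untransfected S16 rat Schwann cells; cellular ATP luminescence as a viability measure; plate controls were DMSO-treated cells for no effect and cell-free wells for full effect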
Conditions: S16 rat Schwann cells viability, 24 h; series mostly up to 57.5 µM; activity change, negative = cytotoxicity: at the top concentration
Summary of the method: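 Concentration-effect curves come from CellTiter-Glo luminescence of S16 rat Schwann cells after 24 h compound exposure. Each reading was normalized to DMSO wells (0%) and wells without cells, and curves were ranked by r2 and response magnitude.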

| Structure (SMILES) | activity change, negative = cytotoxicity | Potency |
| --- | --- | --- |
| NC(N)=O | -1.2% (inactive) |  |
| CO/N=C(/C(=O)N[C@@H]1C(=O)N2C(C(=O)O)=C(COC(N)=O)CS[C@H]12)c1ccco1 | -4.04% (inactive) |  |
| CCC(C(=O)NC(N)=O)c1ccccc1 (configuration not stated) | -15.1% (inactive) |  |
| NC(=S)N=Nc1ccc(NN=C(N)N)cc1 |  | 10.2 µM (active) |
| CCOC(=O)c1cc(-c2ccccc2)nc2ccc(C)cc12 | 2.99% (inactive) |  |
| O=C(O)[C@H]1C(=CCO)O[C@H]2CC(=O)N12 | -23.7% (inactive) |  |
| C=Cc1ccc(S(=O)(=O)O)cc1 | -1.7% (inactive) |  |
| C=CC[N+]1([C@H]2C[C@H]3[C@@H]4CC[C@H]5C[C@H](O)[C@@H](N6CCOCC6)C[C@]5(C)[C@H]4CC[C@]3(C)[C@H]2OC(C)=O)CCCC1 | 1.86% (inactive) |  |
| C[C@H](CCC(=O)O)[C@H]1CC[C@H]2[C@@H]3CC[C@@H]4C[C@H](O)CC[C@]4(C)[C@H]3C[C@H](O)[C@]12C | 0.287% (inactive) |  |
| O=P(O)(O)OC[C@H]1O[C@](O)(COP(=O)(O)O)[C@@H](O)[C@@H]1O | -13.2% (inactive) |  |
| COc1ccc(C(=O)CCC(=O)O)c2ccccc12 | -3.08% (inactive) |  |
| CC(C)(COP(=O)(O)OP(=O)(O)OC[C@H]1O[C@@H](n2cnc3c(N)ncnc32)[C@H](O)[C@@H]1OP(=O)(O)O)C(O)C(=O)NCCC(=O)NCCS (some centres not stated) | -6.16% (inactive) |  |
| CC(=O)N[C@@H]1C(O[C@H]2O[C@H](C(=O)O)C(O)[C@H](O)[C@H]2O)[C@H](O)[C@@H](CO)O[C@H]1O[C@@H]1C(C(=O)O)O[C@@H](O[C@H]2[C@H](O)[C@@H](CO)OC(O)[C@@H]2NC(C)=O)[C@H](O)[C@H]1O (some centres not stated) | -19% (inactive) |  |
| NC(=O)CC[C@@H]1NC(=O)[C@H](Cc2ccccc2)NC(=O)[C@H](Cc2ccc(O)cc2)NC(=O)[C@@H](N)CSSC[C@@H](C(=O)N2CCC[C@H]2C(=O)N[C@@H](CCCN=C(N)N)C(=O)NCC(N)=O)NC(=O)[C@H](CC(N)=O)NC1=O | -0.976% (inactive) |  |
| Cc1ncc[nH]1 | -0.105% (inactive) |  |
| Cc1ccc(S(=O)(=O)NCl)cc1 | 0% (inactive) |  |

| Structure (SMILES) | activity change, negative = cytotoxicity | Potency |
| --- | --- | --- |
| CCCCC[C@H](O)/C=C/[C@H]1[C@H](O)CC(=O)[C@@H]1C/C=C\CCCC(=O)O | 6.26% (inactive) |  |
| N#Cc1ccc2c(c1)N(CCCN1CCC(O)CC1)c1ccccc1S2 | -13.6% (inactive) |  |
| CCCCCCCCCC(=O)NO | -1.35% (inactive) |  |
| O=C(O)c1ccc(NC(=O)[C@H](Cc2ccc(O)cc2)NC(=O)c2ccccc2)cc1 | 5.43% (inactive) |  |
| COc1ccccc1N1CCN(CCCC(=O)c2ccc(F)cc2)CC1 | -22% (inactive) |  |
| Cn1c(=O)c2c(ncn2CCOC(=O)C(C)(C)Oc2ccc(Cl)cc2)n(C)c1=O | -26.7% (inactive) |  |
| F[Si-2](F)(F)(F)(F)F | -2.04% (inactive) |  |
| O=c1n(CC2CO2)c(=O)n(CC2CO2)c(=O)n1CC1CO1 (configuration not stated) | 3.63% (inactive) |  |
| Cc1ncc(C[n+]2csc(CCOP(=O)(O)O)c2C)c(N)n1 | -9.94% (inactive) |  |
| COc1ccc(/C=C/C(=O)O)cc1 | 16.9% (inactive) |  |
| CC12CCC(C1)C(C)(C)C2=O (configuration not stated) | 0.777% (inactive) |  |
| O=c1[nH]c(=O)n([C@H]2C[C@H](O)[C@@H](CO)O2)cc1/C=C/Br | 1.8% (inactive) |  |
| CN1C(=O)C[C@@H](C(=O)N[C@@H](Cc2cnc[nH]2)C(=O)N2CCC[C@H]2C(N)=O)NC1=O | 14.6% (inactive) |  |
| Cn1cc(NC(=O)c2cc(NC(=O)c3cc(NC=O)cn3C)cn2C)cc1C(=O)NCCC(=N)N | -15.4% (inactive) |  |
| COC(=O)C(CN)c1c[nH]c2ccc(OC)cc12 (configuration not stated) | -22.4% (inactive) |  |
| CC(C)(C)CC(C)(C)c1ccc(OCCO)cc1 | -14.4% (inactive) |  |
